The panel holds about 79,000 compounds, 15% with a hit somewhere; the sample as a whole holds those more often. Active and inactive are the calls of the source. Cut-off read from the data, not from the text of the source: active = growth inhibition above about 70%; inactive = the rest.
experiment: NCI Yeast Anticancer Drug Screen. Data for the rad50 strain (AID 155);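 note: 0% = growth of vehicle-only cultures of the same strain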; settings: S. cerevisiae rad50 strain growth inhibition; at 50.0 µM; hits give high values
How it was run: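 A DNA repair-deficient yeast mutant serves as the test organism; compound-induced growth inhibition is calculated against vehicle-treated cells.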

Structure (SMILES) | growth inhibition
CC1(C)Oc2ccc3c(=O)cc(-c4ccc(F)cc4)oc3c2C1C(=O)O (stereo unspecified) | -2.3% (inactive)
OC(c1ccc(F)cc1)(c1cccs1)C1CC1 (stereo unspecified) | -9.55% (inactive)
COc1ccc2nc(N/N=C/c3ccc(C)s3)cc(C)c2c1 | 22.3% (inactive)
CC1CC(C(=O)OC2OC(COC3OC(CO)C(OC4OC(C)C(O)C(O)C4O)C(O)C3O)C(O)C(O)C2O)C2CCC3(C)C(=CCC4(C)C3CCC3C(C)(CO)C(O)C(O)CC34C)C2C1C (stereo unspecified) | 60.1% (inactive)
COc1cc(/C=C2/SC(=S)NC2=O)cc(OC)c1OC | 16.8% (inactive)
Cn1cnc2c(=O)[nH]c(=O)[nH]c21 | 25.9% (inactive)
Cc1ccc2c(sc(-c3ccc4c(c3)sc(-c3ccc5c(c3)sc(-c3ccc(N(C)C)cc3)[n+]5C)[n+]4C)[n+]2C)c1S(=O)(=O)O (tested in a mixture with another compound) | 27.7% (inactive)
O=C(O)c1cc(C(=O)O)cc([N+](=O)[O-])c1 | -3.75% (inactive)
NC(=O)CC1OC(=O)Cc2cc3c(c(O)c21)C(=O)c1c(O)cccc1C3=O (stereo unspecified) | 1.05% (inactive)
N#CC1(c2ccc(Cl)cc2)CCCC1 | -15.3% (inactive)
COc1cc(/C=N/N2C(=O)c3ccccc3C2=O)ccc1O | 26.8% (inactive)
CC(C)=CC(O)C/C(C)=C/CC/C(C)=C/CCC1(C)C(CCCO)/C(=C(/C)C=O)CCC1(C)O (stereo unspecified) | 18.9% (inactive)
CCN(CC)c1ccc(N=Cc2ccccc2S(=O)(=O)O)cc1 | 0.9% (inactive)
CCOc1ccc(/C=N/NS(=O)(=O)c2ccc(C)cc2)cc1 | -3.6% (inactive)
Cc1c(Cl)cccc1N1C(=O)CC(Sc2ccccc2N)C1=O (stereo unspecified) | 1.05% (inactive)
Cc1ccc2nc3c(nc2c1)-c1cccc2cccc-3c12 | -18.6% (inactive)
CNC(=S)c1nnsc1N | 1.7% (inactive)
COc1ccc(-c2nc3ccccc3c(=S)n2OC(C)=O)cc1 | 68.5% (inactive)
CC(CN1CCCC1)C(O)(Cc1ccccc1)c1ccccc1 (stereo unspecified) | -0.05% (inactive)

Structure (SMILES) | growth inhibition
Cn1c2c(c3ccccc3c1=O)C(=O)c1ccccc1-2 | 43% (inactive)
CCCCCCCCCCCCOc1ccccc1C=O | 1.5% (inactive)
C=C1C(=O)O[C@@H]2C[C@@]3(C)CC(=O)C=C(C)[C@@H]3C[C@H]12 | 12.6% (inactive)
O=C(/C=C/c1ccccc1)Nc1ccccc1 | 12.9% (inactive)
COc1cc(/C=N/NC(=O)c2cccs2)cc(OC)c1OC | -12.8% (inactive)
C=CN1C(=O)N(C=C)C(C)(CC(C)C)C1=O (stereo unspecified) | 3.6% (inactive)
CC(=O)CCN(Cc1ccccc1)Cc1ccccc1 | 1.7% (inactive)
COc1cc(/C=N\Nc2ccccc2[N+](=O)[O-])cc(OC)c1OC | -11.4% (inactive)
CC1CCN(c2ccc([N+](=O)[O-])cc2[N+](=O)[O-])CC1 | 42.2% (inactive)
COc1ccc(/C=C(\C#N)c2ccc(C)cc2)cc1OC | 50.4% (inactive)
Cc1ccccc1NC(=S)Nc1ccccn1 | 22% (inactive)
O=c1oc(-c2ccccc2)nc2cc(Cl)ccc12 | -0.3% (inactive)
O=c1oc(/C=C/c2ccccc2)nc2cc(Cl)ccc12 | 19.6% (inactive)
C[n+]1ccccc1/C=C/c1cccc(O)c1 | 14% (inactive)
CC(C)=CCc1cc(C2COc3cc4c(c(O)c3C2=O)C=CC(C)(C)O4)c(O)cc1O (stereo unspecified) | 91.3% (active)
O=[N+]([O-])c1cccc(S(=O)(=O)OCCOc2ccccc2)c1 | 30.7% (inactive)
N#CC(=S)Nc1ccc(F)cc1 | 20.2% (inactive)
CC1=NN(c2ccccc2)C(=O)/C1=C\c1ccc(N(CCC#N)CCC#N)cc1 | 6.85% (inactive)
CN(C)c1ccc(C2=C([O-])C(=C3C=CC(=[N+](C)C)C=C3)C2=O)cc1 | -10.4% (inactive)

experiment: NCI Yeast Anticancer Drug Screen. Data for the mec2-1 strain (AID 157); settings: S. cerevisiae mec2-1 strain, at 50.0 µM, hits give high values
How it was run: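 Growth inhibition is read against vehicle-treated controls after compound exposure of the mec2-1 yeast strain, which is defective in DNA damage repair or cell cycle control.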

Structure (SMILES) | growth inhibition
OC(c1ccc(F)cc1)(c1cccs1)C1CC1 (stereo unspecified) | -4.75% (inactive)
COc1cc(/C=C2/SC(=S)NC2=O)cc(OC)c1OC | -1.4% (inactive)
N#CC1(c2ccc(Cl)cc2)CCCC1 | -44% (inactive)
COc1cc(/C=N/N2C(=O)c3ccccc3C2=O)ccc1O | 8.1% (inactive)
CCN(CC)c1ccc(N=Cc2ccccc2S(=O)(=O)O)cc1 | -11.4% (inactive)
CCOc1ccc(/C=N/NS(=O)(=O)c2ccc(C)cc2)cc1 | -34.5% (inactive)
Cc1c(Cl)cccc1N1C(=O)CC(Sc2ccccc2N)C1=O (stereo unspecified) | -13.9% (inactive)
Cc1ccc2nc3c(nc2c1)-c1cccc2cccc-3c12 | -43% (inactive)
CC(CN1CCCC1)C(O)(Cc1ccccc1)c1ccccc1 (stereo unspecified) | -2.7% (inactive)
CCCCCCCCCCCCOc1ccccc1C=O | -29.8% (inactive)
COc1cc(/C=N/NC(=O)c2cccs2)cc(OC)c1OC | -26.1% (inactive)
C=CN1C(=O)N(C=C)C(C)(CC(C)C)C1=O (stereo unspecified) | -5.55% (inactive)
CC(=O)CCN(Cc1ccccc1)Cc1ccccc1 | -1.95% (inactive)
COc1cc(/C=N\Nc2ccccc2[N+](=O)[O-])cc(OC)c1OC | -25.4% (inactive)
CC1CCN(c2ccc([N+](=O)[O-])cc2[N+](=O)[O-])CC1 | 3.85% (inactive)
COc1ccc(/C=C(\C#N)c2ccc(C)cc2)cc1OC | 52.8% (inactive)
Cc1ccccc1NC(=S)Nc1ccccn1 | -0.3% (inactive)
O=c1oc(-c2ccccc2)nc2cc(Cl)ccc12 | 0.25% (inactive)
O=c1oc(/C=C/c2ccccc2)nc2cc(Cl)ccc12 | 10.1% (inactive)
C[n+]1ccccc1/C=C/c1cccc(O)c1 | -19.9% (inactive)
O=[N+]([O-])c1cccc(S(=O)(=O)OCCOc2ccccc2)c1 | 4.15% (inactive)
CC1=NN(c2ccccc2)C(=O)/C1=C\c1ccc(N(CCC#N)CCC#N)cc1 | -4.95% (inactive)
CN(C)c1ccc(C2=C([O-])C(=C3C=CC(=[N+](C)C)C=C3)C2=O)cc1 | -15.2% (inactive)

— PubChem BioAssay (NCI)
